According to PubChem BioAssay (Tox21):
Results filed as inconclusive are left out. A structure can be active in one record and inactive in another. Calls of active or inactive are those of the source. The call rests on the fitted dose curve; in most records, active means well fitted inhibition curve with a large enough effect in the repeat runs; inconclusive means weak or mixed curves; inactive means no such curve, though single readings can be large or run the other way.

Each compound was assayed against Cytochrome P450 2D6 (Homo sapiens) (UniProt P10635) (assay: Cytochrome P450 Family 2 Subfamily D Member 6 (CYP2D6) small molecule antagonists: luciferase reporter qHTS assay (AID 1671196; further: nearly all actives have a fitted effect of over 50% in size)). Settings: P450-Glo CYP2D6 enzyme assay, luciferin luminescence, 1 h; series mostly up to 115 µM; activity change, negative = inhibition: at the top concentration.
Description: U.S. Tox21 Program National Center for Advancing Translational Sciences [NCATS] U.S. Environmental Protection Agency [EPA] National Institutes of Environmental Health Sciences [NIEHS] National Toxicology Program [NTP] U.S. Food and Drug Administration [FDA] Tox21 Assay Overview: Cytochrome P450 (CYP) enzymes are membrane-bound hemeproteins that play a key role in metabolism of drugs and xenobiotics. Evaluation of the effect of chemicals on CYP isozymes is useful to minimize the adverse drug reactions and toxicities in drug development process. Tox21 chemicals were tested for their effect on CYP enzyme activities by using P450-Glo (TM) screening systems (Promega Corporation, Madison, WI). These systems provide a luminescent method containing proluciferin substrates and are converted to luciferin products by CYP isozymes. The luciferin products formed are detected with a luciferin detection reagent, and the amount of light produced is proportional to CYP activity. P450-Glo (TM) CYP2D6 screening system (Catalog. No. V9890) was used to detect the compounds that interfere in CYP2D6 activity.
Tox21 Assay Protocol Summary: Two ul of enzyme-substrate mix was dispensed into medium binding white/solid 1536-well plates (Greiner Bio-One North America Inc., Monroe, NC) using a BioRaptr Flying Reagent Dispenser (FRD, Beckman Coulter, Brea, CA). […] The assay plates were incubated at room temperature for 10 min. Then 2 ul of NADPH regeneration solution was added to each well of the assay plates using an FRD and incubated at room temperature for 1 h. The reaction was stopped by adding 4 ul of detection reagent using an FRD and after 20 min incubation at room temperature the luminescence signal was measured using a ViewLux plate reader (Perkin Elmer, Shelton, CT). Data were expressed as relative luminescence units.
On the % scale 0 is the no-effect control and ±100 the full control effect; potency means the concentration at half of the fitted maximal effect.

Cytochrome P450 2D6 (Homo sapiens), sequence (P10635 whole entry, looked up): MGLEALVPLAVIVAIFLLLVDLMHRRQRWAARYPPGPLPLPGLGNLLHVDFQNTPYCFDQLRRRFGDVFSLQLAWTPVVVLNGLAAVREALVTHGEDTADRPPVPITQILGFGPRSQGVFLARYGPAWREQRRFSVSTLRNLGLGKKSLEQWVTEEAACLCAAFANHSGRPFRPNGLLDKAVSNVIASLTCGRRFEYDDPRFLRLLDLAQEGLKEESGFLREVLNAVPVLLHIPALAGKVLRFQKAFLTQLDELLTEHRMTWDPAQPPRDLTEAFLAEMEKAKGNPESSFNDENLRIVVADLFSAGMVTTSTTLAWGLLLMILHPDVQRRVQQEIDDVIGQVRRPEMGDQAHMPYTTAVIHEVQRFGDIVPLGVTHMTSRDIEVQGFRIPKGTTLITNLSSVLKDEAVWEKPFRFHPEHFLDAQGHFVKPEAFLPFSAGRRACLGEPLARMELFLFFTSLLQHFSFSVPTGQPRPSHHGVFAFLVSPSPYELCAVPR

Row | Compound | activity change, negative = inhibition | Potency
1 | COC[C@@H](NC(C)=O)C(=O)NCc1ccccc1 | -2.38% [at 53 µM] (inactive) | –
2 | OCC(Cl)CCl (stereo not given) | -14.4% (inactive) | –
3 | C=CCC1(C(C)CC)C(=O)NC(=O)NC1=O (stereo not given) | -17.6% [at 53 µM] (inactive) | –
4 | CC(C)C(C)(N)C#N (stereo not given) | -14.4% (inactive) | –
5 | CC(C)(C)C(=O)C(Cl)Cl | -5.16% (inactive) | –
6 | O=C(O)c1c(Cl)ccc2cc(Cl)cnc12 | -15.3% (inactive) | –
7 | CCCCOC(C)=O | 0.0519% (inactive) | –
8 | CCN(CC)CCOC(=O)C(O)(c1ccccc1)c1ccccc1 | – | 3.47 µM (active)
9 | Cc1ccc(Cl)c(O)c1 | -7.75% [at 53 µM] (inactive) | –
10 | COC(=O)c1ccc(CBr)cc1 | – | 64 µM (active)
11 | CN(C)C(=O)Oc1cc(OC(=O)N(C)C)cc(C(O)CNC(C)(C)C)c1 (stereo not given) | – | 4.9 µM (active)
12 | BrCC1CO1 (stereo not given) | -3.04% (inactive) | –
13 | C=C(C)[C@H]1CN[C@H](C(=O)O)[C@H]1CC(=O)O | -2.16% [at 53 µM] (inactive) | –
14 | C=C(Cl)CCl | -12.7% (inactive) | –
15 | O=c1[nH]c2ccccc2n1C1CCNCC1 | – | 30.9 µM (active)
16 | N#CN | -6.81% [at 300 µM] (inactive) | –
17 | CC(C)(C)c1cc(O)ccc1O | – | 63.3 µM (active) and inactive
18 | CC[C@H](N)c1ccccc1 | – | 35.6 µM (active)
19 | O=C(NC(O)C(Cl)(Cl)Cl)NC(O)C(Cl)(Cl)Cl (stereo not given) | 1.67% [at 53 µM] (inactive) | –
20 | N[C@@H](Cc1ccc(Oc2cc(I)c(O)c(I)c2)c(I)c1)C(=O)O | -3.94% [at 53 µM] (inactive) | –

Row | Compound | activity change, negative = inhibition | Potency
21 | CC(=O)CN(CC(C)=O)N=O | -12.2% (inactive) | –
22 | CC(=NC#N)N(C)Cc1ccc(Cl)nc1 | -29.8% (inactive) | –
23 | CCCCS(=O)(=O)Cl | -18% (inactive) | –
24 | O=CCCl | -3.79% (inactive) | –
25 | NCCOS(=O)(=O)O | 3.43% (inactive) | –
26 | CCCN1CCC[C@@H]2Cc3nc(N)ncc3C[C@H]21 | – | 11 µM (active)
27 | NNCc1ccccc1 | – | 11.5 µM (active)
28 | CNC(=O)O/N=C(/CSC)C(C)(C)C | -1.17% (inactive) | –
29 | CN=CNc1ccc(C)cc1C | -8.24% (inactive) | –
30 | CC(C)c1ccc(O)cc1 | -5.79% (inactive) | –
31 | ClCCCCCCCl | 0.124% (inactive) | –
32 | CN(C)C1CCCCC1 | -31.5% (inactive) | –
33 | C=CCCC#N | – | 38.9 µM (active)
34 | O=C(Cl)OCc1ccccc1 | -12.8% (inactive) | –
35 | CCc1cc(OC)c(C[C@H](C)N)cc1OC | – | 4.16 µM (active)
36 | O=C1C2CC=CCC2C(=O)N1SC(Cl)(Cl)Cl (stereo not given) | – | 78.3 µM (active)
37 | Cc1ccc2c(c1)C1CN(C)CCC1N2 (stereo not given) | – | 4.25 µM (active)
38 | C[C@@H](N)[C@@H](O)c1ccccc1 | – | 17.4 µM (active)
39 | CS(=O)(=O)c1ccc(C(=O)C2C(=O)CCCC2=O)c(Cl)c1COCC(F)(F)F | -23.1% (inactive) | –
40 | O=C(CCl)NCO | -14.2% (inactive) | –
